In PubChem BioAssay AID504333 (National Center for Advancing Translational Sciences (NCATS), 2011):
In all, about 360,000 compounds went through this assay and about 16,000 (4.4%) were called active. Roughly 9% stayed inconclusive and do not appear here. The full list was thinned out, with actives kept by preference. A number with no mark means an inactive call. Calls come from the whole dose curve; as a rule, active = well fitted inhibition curve with a large enough effect; inconclusive = small, poorly fitted or top-dose-only effect; inactive = no such curve, though single readings can be large or run the other way.

The compounds below were run against Bromodomain adjacent to zinc finger domain protein 2B (Homo sapiens) (UniProt Q9UIF8) (assay: qHTS Assay for Inhibitors of BAZ2B). Conditions: AlphaScreen BAZ2B-H3K14Ac peptide displacement; series mostly up to 114 µM; activity change, negative = inhibition: at the top concentration.
Bromodomain adjacent to zinc finger domain protein 2B (Homo sapiens), sequence (Q9UIF8 whole entry, looked up, the tested form may be a part): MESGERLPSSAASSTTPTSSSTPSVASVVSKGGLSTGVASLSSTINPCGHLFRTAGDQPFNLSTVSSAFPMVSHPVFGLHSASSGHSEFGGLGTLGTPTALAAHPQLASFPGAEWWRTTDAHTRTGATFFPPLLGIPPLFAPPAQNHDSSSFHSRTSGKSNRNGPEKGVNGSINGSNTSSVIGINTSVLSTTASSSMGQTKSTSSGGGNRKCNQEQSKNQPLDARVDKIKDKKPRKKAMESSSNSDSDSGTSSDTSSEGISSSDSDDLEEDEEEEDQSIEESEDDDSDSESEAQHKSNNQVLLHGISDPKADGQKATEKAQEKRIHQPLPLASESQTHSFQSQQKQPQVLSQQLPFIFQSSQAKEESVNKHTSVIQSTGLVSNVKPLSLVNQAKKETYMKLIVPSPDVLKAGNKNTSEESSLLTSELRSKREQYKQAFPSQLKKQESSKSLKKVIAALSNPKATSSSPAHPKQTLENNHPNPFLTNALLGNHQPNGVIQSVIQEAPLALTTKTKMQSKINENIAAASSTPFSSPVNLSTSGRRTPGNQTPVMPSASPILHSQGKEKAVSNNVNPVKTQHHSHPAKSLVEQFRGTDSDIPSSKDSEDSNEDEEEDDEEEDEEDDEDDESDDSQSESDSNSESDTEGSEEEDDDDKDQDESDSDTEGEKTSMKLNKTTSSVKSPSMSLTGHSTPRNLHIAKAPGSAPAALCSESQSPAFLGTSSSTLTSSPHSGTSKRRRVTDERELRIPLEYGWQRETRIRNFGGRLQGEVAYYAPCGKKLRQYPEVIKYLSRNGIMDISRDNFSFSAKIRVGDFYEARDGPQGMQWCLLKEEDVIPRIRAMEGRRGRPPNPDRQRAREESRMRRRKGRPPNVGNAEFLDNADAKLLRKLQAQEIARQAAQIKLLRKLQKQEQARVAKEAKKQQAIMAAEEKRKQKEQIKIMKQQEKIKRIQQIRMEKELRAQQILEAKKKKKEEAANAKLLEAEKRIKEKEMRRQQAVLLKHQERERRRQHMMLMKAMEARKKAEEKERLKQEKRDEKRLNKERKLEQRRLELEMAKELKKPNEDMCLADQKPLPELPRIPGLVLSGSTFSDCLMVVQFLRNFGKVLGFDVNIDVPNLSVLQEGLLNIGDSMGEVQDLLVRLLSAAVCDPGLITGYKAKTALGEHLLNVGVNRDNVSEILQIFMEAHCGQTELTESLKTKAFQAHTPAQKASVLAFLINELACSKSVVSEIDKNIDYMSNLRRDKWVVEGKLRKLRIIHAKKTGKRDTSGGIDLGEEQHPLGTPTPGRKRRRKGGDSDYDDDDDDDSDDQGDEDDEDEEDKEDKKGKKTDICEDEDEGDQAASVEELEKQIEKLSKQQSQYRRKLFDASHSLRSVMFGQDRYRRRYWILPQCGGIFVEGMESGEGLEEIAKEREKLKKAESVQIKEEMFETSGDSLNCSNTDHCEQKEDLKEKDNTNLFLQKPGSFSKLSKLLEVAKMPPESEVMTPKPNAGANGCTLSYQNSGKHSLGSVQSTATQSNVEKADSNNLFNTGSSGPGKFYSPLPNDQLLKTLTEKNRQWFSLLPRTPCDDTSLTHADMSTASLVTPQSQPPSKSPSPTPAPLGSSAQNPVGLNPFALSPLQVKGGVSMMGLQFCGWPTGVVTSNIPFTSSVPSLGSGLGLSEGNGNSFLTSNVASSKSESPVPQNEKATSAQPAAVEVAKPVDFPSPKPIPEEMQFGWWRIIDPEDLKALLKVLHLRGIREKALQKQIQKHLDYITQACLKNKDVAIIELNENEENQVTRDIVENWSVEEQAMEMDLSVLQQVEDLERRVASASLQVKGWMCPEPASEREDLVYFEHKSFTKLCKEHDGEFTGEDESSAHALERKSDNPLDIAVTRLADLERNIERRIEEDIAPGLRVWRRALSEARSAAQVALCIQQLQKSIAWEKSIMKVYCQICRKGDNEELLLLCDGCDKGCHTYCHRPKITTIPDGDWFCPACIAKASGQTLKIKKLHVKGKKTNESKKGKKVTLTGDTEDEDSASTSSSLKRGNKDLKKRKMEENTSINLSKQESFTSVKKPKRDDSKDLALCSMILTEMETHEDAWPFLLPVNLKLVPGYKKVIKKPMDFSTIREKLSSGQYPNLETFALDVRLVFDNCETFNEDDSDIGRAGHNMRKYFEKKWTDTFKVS
Outline: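 AlphaScreen displacement: compounds (up to 110uM) incubated 30 min at room temperature with a preformed 50 nM BAZ2B/50 nM biotinylated H3K14Ac peptide complex in PBS pH 7.4 with Tween-20. Donor and acceptor beads at 10 ug/mL final added, 20 min light-protected before reading.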
% is set by controls: 0 for no effect and ±100 for the full control effect; potency is the fitted concentration of half-maximal effect.
Note: nearly all actives have a fitted effect of over 60% in size.

Row | SMILES | activity change, negative = inhibition | Potency
1 | COc1ccc(Cn2c(=S)[nH]c3cc(C(=O)NCCCN4CCOCC4)ccc3c2=O)cc1 | -4.26% | 
2 | Cc1[nH]c2ccc(C(=O)N3CCN(C)CC3)cc2c1C | -22.3% | 
3 | O=C(CN1CCN(S(=O)(=O)/C=C/c2ccccc2)CC1)NC(=O)NCc1ccco1 |  | 50.1 µM (active)
4 | CCOc1ccc(CCNC(=O)c2c(C)oc3ncn(C)c(=O)c23)cc1 | 16.3% [at 57.1 µM] | 
5 | Cc1ccc(N/C=C/C(=O)c2ccccc2)cc1C | -4.96% | 
6 | C=CCOC(=O)C1=C[C@@H](c2ccccc2)C[C@@H](OCc2ccc(CO)cc2)O1 | -1.46% | 
7 | COC(=O)c1cc(C(=O)NC(C)C2CC3CCC2C3)cc([N+](=O)[O-])c1 (stereo not given) | -28.5% | 
8 | CCOC(=O)c1cccc(NC(=O)Cn2cnc3nc4c(cc3c2=O)CCCC4)c1 | 0.226% | 
9 | CC(C)(C)OC(=O)NCCCCCNC(=O)c1[nH]cnc1C(=O)Nc1nccs1 |  | 31.6 µM (active)
10 | CCOC(=O)N1CCc2c(sc(NCc3cccc(F)c3)c2C(=O)Nc2ccccc2OCC)C1 | -24.5% | 
11 | CC(C)c1ccc(NC(=O)CN(C)S(=O)(=O)c2ccc3c(c2)c(=O)n(C)c(=O)n3C)cc1 | -2.58% | 
12 | CCS(=O)(=O)c1ncc(N(Cc2ccc(F)cc2)Cc2ccco2)c(C(=O)Nc2cc(C)ccc2C)n1 | -1.24% | 
13 | COc1cccc(Cn2c(SCc3ccc(C(=O)N4CCCCC4)cc3)nc3ccncc32)c1 | -11.2% | 
14 | CC(C)(C)c1ccc(S(=O)(=O)N2CCN(C(=O)c3cc(-c4ccc(Br)cc4)n[nH]3)CC2)cc1 | -6.78% | 
15 | O=C(c1cc(-c2ccco2)nc2ccccc12)N(Cc1nnc(-c2ccc(Cl)cc2)o1)C1CC1 | 1.6% | 
16 | N#Cc1ccc(CSc2ncccn2)cc1 | -21.7% | 
17 | Cc1sc2nc(CSCC(=O)Nc3c(Cl)cccc3Cl)[nH]c(=O)c2c1C | 9.3% | 
18 | CCOc1ccc(-n2c(O)c(/C=N/Nc3nnc(C)c(=O)[nH]3)c3ccccc3c2=O)cc1 |  | 12.6 µM (active)
19 | Cc1cccc(N=Nc2c(C)[nH]n(-c3ccccc3)c2=O)c1 |  | 3.16 µM (active)
20 | CSc1nn(Cc2cccc(C)c2)c(N)c1S(=O)(=O)c1ccccc1 | 22.9% | 
21 | Cc1cc2nc(-c3ccc(NC(=O)c4cccnc4)cc3)oc2cc1C | 11.6% | 
22 | O=C(C1COc2ccccc2O1)N(Cc1cccnc1)c1nc2c(F)cc(F)cc2s1 (stereo not given) | -11% | 
23 | CC1CCN(CC(O)COc2ccc(C(=O)c3ccccc3)cc2)CC1 (stereo not given) | 9.12% | 
24 | Cc1ccc(C(=O)O)cc1-c1ccc(/C=C2\SC(=O)N(CC(=O)Nc3ccc4c(c3)OCO4)C2=O)o1 |  | 11.2 µM (active)
25 | Cc1cccc(N2CCN(c3ccc(NC(=O)/C=C\C(=O)O)cc3)CC2)c1 |  | 35.5 µM (active)

Row | SMILES | activity change, negative = inhibition | Potency
26 | Cc1ccc(OCC(=O)NCCCNC(=O)c2cccnc2)cc1C | -1.83% | 
27 | COc1ccc(NC(=O)c2sc3nc(-c4cc5cccc(OC)c5oc4=O)[nH]c(=O)c3c2C)cc1 | 5.3% | 
28 | COc1ccc(-c2nnc(SCC(=O)Nc3ccccc3C)o2)cc1OC | -0.905% | 
29 | COc1ccc(CCC(=O)NCCc2csc(-c3ccc(Cl)cc3)n2)cc1 | -4.25% | 
30 | COc1ccc(-c2nn3c(=O)cc(CN4CCN(C(=O)c5ccc(OC)c(OC)c5)CC4)nc3s2)cc1 | 1.38% | 
31 | Cc1ccc(Nc2nnc(SCC(=O)c3cc4ccccc4o3)s2)cc1C | -32.6% | 
32 | Cc1c(OC(C)C(=O)N[C@@H](Cc2ccccc2)C(=O)O)ccc2c3c(c(=O)oc12)CCCC3 (stereo not given in full) | 4.24% | 
33 | COCc1ccc(CN2CCC(Oc3ccc(C(=O)NCc4ccccn4)cc3)CC2)o1 |  | inactive
34 | CSc1ccc(CCNC(=O)c2cc(C)nc3c2c(C)nn3-c2cccc(F)c2)cc1 | 17.5% [at 57.1 µM] | 
35 | Cc1ccc(-n2nc3c(=O)n(C(C)C(=O)NCc4ccc5c(c4)OCO5)nc(C)c3c2C)cc1 (stereo not given) |  | 79.4 µM (active)
36 | O=C(Nn1cc(C(=O)N2CCN(c3ccccc3F)CC2)c2ccccc2c1=O)c1cnccn1 |  | 28.2 µM (active)
37 | Fc1ccc(CN2CCc3nc(Nc4ccccc4)ncc3C2)cc1F | -24.7% | 
38 | Cc1ccccc1NC(=O)Cn1c(=O)n(CCCCC(=O)NCc2ccccc2Cl)c(=O)c2ccccc21 | 1.21% | 
39 | COc1ccc(C(=O)c2c(C)c(CCC#N)n3ccccc23)c(OC)c1 | -17.9% | 
40 | CC1=C(C(=O)N2CCN(c3cccc(C(F)(F)F)c3)CC2)C2(CCCCC2)OC1=O | -9.34% | 
41 | Cc1c(Cl)cccc1NC(=O)C1CCCN(c2ncnc3onc(C)c23)C1 (stereo not given) | 8.64% [at 57.1 µM] | 
42 | O=C(Nc1ccc(Br)cc1)c1cc2nc(-c3ccccc3)cc(-c3ccccc3)n2n1 | 22.8% | 
43 | CCN(c1ccccc1)S(=O)(=O)c1cc(C(=O)NCc2ccccn2)ccc1C | 4.88% | 
44 | COc1ccc(NC(=O)C(=O)NCc2ccco2)cc1 | 3.4% | 
45 | CC(=O)N(C1=C(Cl)C(=O)c2ccccc2C1=O)c1ccc(C(=O)O)cc1 |  | 28.2 µM (active)
46 | O=[N+]([O-])c1cc(Cl)cc(/C=N/NC(=S)Nc2cc(S(=O)(=O)N3CCOCC3)ccc2Cl)c1O |  | 1.78 µM (active)
47 | Cc1nc2ccn(Cc3cccnc3)c(=O)c2cc1C(=O)N1CCN(c2ccccc2F)CC1 | -10.5% | 
48 | CC(C)C(=O)Nc1nc2c(s1)CC(C(C)(C)C)CC2 (stereo not given) | 1.19% | 
49 | CCSc1nnc(NC(=O)c2cc(=O)c3cc(C)c(C)cc3o2)s1 | -3.2% | 
50 | CSc1ccc(C2c3c(oc4ccccc4c3=O)C(=O)N2CCCN2CCOCC2)cc1 (stereo not given) | -3.97% | 
